GSTO1 inh: GSTO1 inhibition, counter-screen for RBBP9 inhibitors | recombinant GSTO1, activity-based probe fluorescence polarization | inhibition, % at 5.96 µM | 300,000 tested, 1.1% active | AID 1974;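 active means inhibition above the campaign mean inhibition plus 3 SD, cut at about 35% in these data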;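 further: 0% = GSTO1-1 with DMSO and 100% = wells lacking GSTO1-1 enzyme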
PAD4 FP inh: PAD4 (human) enzyme inhibition. AID 485272. 330,000 tested, 0.41% active. inhibition, % at 6.36 µM. recombinant PAD4, RCA probe fluorescence polarization;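 active means percent inhibition above a cutoff equal to the mean of all tested compounds plus 3 SD, cut at about 15% in these data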;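 further: 0% = PAD4 with RCA probe and DMSO and 100% = probe without PAD4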
Fam108B counter: counter-screen for RBBP9 inhibitors: inhibitors of mouse Fam108B | recombinant Fam108B, FP-Rh probe fluorescence polarization | inhibition, % at 9.51 µM | 300,000 tested, 0.33% active;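 active means inhibition above the screen mean inhibition plus 3 SD, computed separately per campaign, cut at about 18% in these data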;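 further: inhibitors lower polarization as less probe binds the enzyme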
LYPLA1 inh: blocks human lysophospholipase 1, a PME1 counter-screen; O75608; recombinant LYPLA1, FP-Rh probe fluorescence polarization; inhibition, % at 5.9 µM; 320,000 tested, 0.16% active;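 active means inhibition above the mean of all tested compounds plus 3 SD, set per campaign, cut at about 14% in these data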;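 further: inhibitors block serine hydrolase probe labeling of LYPLA1 so polarization falls; 0% = enzyme with DMSO and 100% = wells lacking LYPLA1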
Target sequence (O75608 whole entry, looked up): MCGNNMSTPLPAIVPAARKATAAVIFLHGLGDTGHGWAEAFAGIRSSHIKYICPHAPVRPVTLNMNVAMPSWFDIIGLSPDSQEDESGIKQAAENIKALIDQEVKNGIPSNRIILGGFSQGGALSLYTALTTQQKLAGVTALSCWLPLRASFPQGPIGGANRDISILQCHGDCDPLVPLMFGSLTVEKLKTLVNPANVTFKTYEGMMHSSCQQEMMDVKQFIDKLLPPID
PME-1 inh: PME-1 (human) inhibition. Q9Y570. recombinant PME-1, FP-Rh probe fluorescence polarization. inhibition, % at 5.9 µM. 320,000 tested, 0.53% active;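 active means inhibition above the campaign mean of all compounds plus 3 SD, cut at about 26% in these data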;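 further: competitive labeling of PME-1 active site by serine hydrolase directed probe; 0% = PME-1 with DMSO and 100% = wells lacking PME-1 enzyme; inhibitors block probe labeling so polarization falls and inhibition rises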
LYPLA2 counter: counter-screen for PME1 inhibitors: inhibitors of human LYPLA2; O95372; recombinant LYPLA2, FP-Rh probe fluorescence polarization; inhibition, % at 5.9 µM; 320,000 tested, 0.38% active; AID 2177;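 active means inhibition above the screen-wide mean plus 3 SD, limit set per campaign, cut at about 26% in these data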;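 further: 0% = LYPLA2 with DMSO and 100% = wells lacking LYPLA2 enzyme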
Target sequence (O95372 whole entry, looked up): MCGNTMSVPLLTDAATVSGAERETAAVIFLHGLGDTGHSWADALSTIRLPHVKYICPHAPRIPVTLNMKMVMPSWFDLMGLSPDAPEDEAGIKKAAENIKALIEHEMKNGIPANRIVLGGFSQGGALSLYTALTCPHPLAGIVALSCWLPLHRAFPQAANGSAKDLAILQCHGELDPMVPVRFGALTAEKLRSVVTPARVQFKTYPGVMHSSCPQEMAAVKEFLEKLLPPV
LYPLA2 conf: LYPLA2 (human) inhibition, confirmation counter-screen; AID 2232; shares compounds with LYPLA2 counter; inhibition, % at 5.9 µM; recombinant LYPLA2, FP-Rh probe fluorescence polarization; 1,100 tested, 72% active;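 active means mean inhibition across replicates above the hit cutoff set in the primary screen, cut at about 26% in these data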;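 further: blocked labeling of the enzyme by serine hydrolase FP-Rh probe lowers polarization; 0% = enzyme with DMSO and 100% = wells lacking LYPLA2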
LYPLA2 ABPP: inhibitors of human LYPLA2; rhLYPLA2 in mouse brain proteome, gel ABPP FP-Rh; 150 tested, 30% active; inhibition, % at 20 µM; shares compounds with LYPLA2 counter;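 active means inhibition of LYPLA2 enzyme probe labeling above about 50%, limit read from the data; inactive means inhibition below that limit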;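 further: loss of FP-Rh probe labeling of the LYPLA2 gel band measured as band density; 0% = DMSO only control band and 100% = blank gel background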
* hit, by the source's call; . = no result shown. In the library only some 1.7% were active in any assay of this set; here they are far more common.

SMILES | GSTO1 inh | PAD4 FP inh | Fam108B counter | LYPLA1 inh | PME-1 inh | LYPLA2 counter | LYPLA2 conf | others
O=C(NCc1cccnc1)c1ccc(NC(=O)c2ccc([N+](=O)[O-])cc2)cc1 | 5 | -5 | -6 | 6 | 6 | 37* | 30*
O=C(NNC(=O)c1cc2ccccc2oc1=O)c1ccccc1[N+](=O)[O-] | -1 | 0 | -2 | 5 | 3 | 27* | 2
Cc1ccc(S(=O)(=O)Nc2c(O)ccc3ccccc23)cc1 | 23 | -13 | 2 | 0 | 6 | 0 | .
Cc1ccc(F)cc1CNC(=O)c1cc(COc2ccc3ncccc3c2)on1 | -9 | -3 | 0 | 2 | -1 | 46* | 54* | LYPLA2 ABPP=31
O=C(Nc1ccc(S(=O)(=O)N2CCOCC2)cc1)c1c(F)cccc1F | 10 | -5 | -2 | 3 | -9 | -2 | .
O=C1C=C(c2cc(F)ccc2F)C[C@@H](c2ccc(F)cc2)C1 | . | 1 | . | 4 | -2 | 5 | .
CN(CCN1CCOCC1)Cc1nc(-c2cccs2)no1 | -2 | 2 | -4 | 1 | -5 | 5 | .
CCCCc1cc(=O)oc2cc(OCC(=O)Nc3cccnc3)c(Cl)cc12 | -6 | -3 | 0 | 3 | 3 | 28* | 14
Cc1ccc(P(=O)(CO)c2ccc(C)cc2)cc1 | 2 | -2 | 1 | -1 | -10 | 2 | .
O=C1CC(N2CCC(c3nc4ccccc4o3)CC2)C(=O)N1c1ccc(Cl)c(C(F)(F)F)c1 (centres undefined) | -1 | -2 | 2 | -1 | -4 | 27* | 33*
CCOc1ccccc1CNCCNC(=O)c1nonc1N | 18 | -2 | -2 | -1 | 3 | 3 | .
COc1cccc(C(C(=O)NC2CCCC2)N(C(=O)c2ccco2)c2ccc(C(C)=O)cc2)c1OC (centres undefined) | 5 | -2 | 0 | -2 | -3 | -2 | .
COc1ccc(CC(=O)Nc2cccc(-c3nnc(-c4ccc(C)cc4)o3)c2)cc1OC | 0 | 1 | -8 | -3 | -5 | 31* | 13
CC(=O)c1ccc(S(=O)(=O)N2CCN(CCOc3ccc(Br)cc3)CC2)cc1 | . | -2 | . | 3 | 1 | 37* | 37*
CN(Cc1ccc(C(F)(F)F)cc1)C(=O)c1ccc(Oc2ccccc2)cc1 | -5 | 1 | 0 | 11 | 0 | 29* | 24
C/C(CCC(C)C)=N\NC(=S)Nc1cc(S(=O)(=O)N2CCOCC2)ccc1N1CCOCC1 | -9 | -2 | 4 | 6 | 5 | 28* | 62*
CCCC(=O)NC(c1cccs1)c1cc([N+](=O)[O-])c2cccnc2c1O (centres undefined) | -4 | -4 | 4 | -5 | 10 | 3 | .
CCc1ccc(C(=O)Cn2ncc(Cl)c(Cl)c2=O)cc1 | 21 | 6 | -6 | -4 | -10 | 31* | 35*
CCN(C(=O)CCN1C(=O)S/C(=C\c2ccccc2)C1=O)C1CCS(=O)(=O)C1 (centres undefined) | -8 | 0 | 2 | -2 | 2 | -5 | .
Cc1noc(C)c1S(=O)(=O)N1CCCC(C(=O)NCc2ccccn2)C1 (centres undefined) | 1 | -1 | 1 | 3 | 2 | 1 | .
O=C1N=C(c2ccccc2)S/C1=C\c1cccs1 | 7 | 3 | 4 | -2 | 5 | -1 | .
CCN(CC)C(=O)c1ccc(S(=O)(=O)N2CCC(c3nc4ccccc4s3)CC2)cc1 | 2 | -2 | 2 | 6 | 8 | 27* | 16
CC(NC(=O)c1ccco1)C(=O)OCC(=O)N1CCCCCC1 (centres undefined) | . | 1 | . | 1 | -2 | 0 | .
O=C1c2cccc3cccc(c23)C(=O)N1CC1CCN(CC(O)COc2ccc3ccccc3c2)CC1 (centres undefined) | -7 | 3 | -7 | 3 | -5 | 47* | 38*

Screening results from PubChem.
